PPARg SRC3 recr: agonists of human PPARgamma SRC-3 coactivator recruitment; activation, % at 8 µM; AID 731; 0.26% of 200,000 active; biochemical PPARgamma/SRC-3 coactivator recruitment assay; P37231; in the data active = activation above about 23%;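 note: 0% = DMSO and 100% = reference agonist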
TR-FRET SRC-2 ct: flags TR-FRET format artefacts in PPARgamma SRC-2 recruitment agonist screen; 0.4% of 200,000 active; TR-FRET artefact counter-screen; hits give high values; AID 1049; TR-FRET ratio at 8 µM; in the data active = TR-FRET ratio above about 2000
SRC3 TRFRET art: counter-screen for PPARgamma SRC-3 recruitment agonists: TR-FRET artefact | TR-FRET ratio at 8 µM | PPARgamma/SRC-3 format; hits give high values | 0.39% of 99,000 active; in the data active = TR-FRET ratio above about 2000
SRC1 TRFRET art: flags TR-FRET format artefacts in PPARgamma SRC-1 recruitment agonist screen; 0.34% of 99,000 active; AID 1051; TR-FRET ratio at 8 µM; TR-FRET detection artefact counter-screen, emission ratio; hits give high values; in the data active = TR-FRET ratio above about 2300
PPARg SRC-2 ag: promotes SRC-2 coactivator recruitment by human PPARgamma; 0.34% of 200,000 active; P37231; activation, % at 8 µM; PPARgamma LBD-SRC-2 recruitment, biochemical;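 note: 0% = vehicle and 100% = reference agonist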
PPARg SRC-1 ag: promotes SRC-1 coactivator recruitment by human PPARgamma; P37231; PPARgamma-SRC-1 coactivator recruitment biochemical assay; activation, % at 8 µM; 0.41% of 200,000 active; in the data active = activation above about 19%;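 note: 0% = DMSO and 100% = reference agonist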
PPARg SRC2 conf: human PPARgamma SRC-2 recruitment agonism, confirmation; shares compounds with PPARg SRC3 recr; 52% of 790 active; activation, % at 8 µM; biochemical SRC-2 recruitment by PPARgamma; AID 1297;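 note: 0% = vehicle alone and 100% = reference agonist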
PPARg SRC1 ag: confirmation of agonists of SRC-1 recruitment by human PPARgamma | shares compounds with PPARg SRC3 recr | PPARgamma–SRC-1 coactivator recruitment biochemical assay | activation, % at 8 µM | 43% of 790 active | AID 1300; in the data active = activation above about 20%;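 note: 0% = vehicle wells and 100% = reference agonist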
PPARg SRC3 conf: human PPARgamma SRC-3 recruitment agonism, confirmation; shares compounds with PPARg SRC3 recr; biochemical PPARgamma-SRC-3 coactivator recruitment, agonist mode; activation, % at 8 µM; 29% of 790 active; AID 1301; in the data active = activation above about 24%;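 note: 0% = vehicle wells and 100% = reference agonist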
Target sequence (P37231 whole entry, looked up): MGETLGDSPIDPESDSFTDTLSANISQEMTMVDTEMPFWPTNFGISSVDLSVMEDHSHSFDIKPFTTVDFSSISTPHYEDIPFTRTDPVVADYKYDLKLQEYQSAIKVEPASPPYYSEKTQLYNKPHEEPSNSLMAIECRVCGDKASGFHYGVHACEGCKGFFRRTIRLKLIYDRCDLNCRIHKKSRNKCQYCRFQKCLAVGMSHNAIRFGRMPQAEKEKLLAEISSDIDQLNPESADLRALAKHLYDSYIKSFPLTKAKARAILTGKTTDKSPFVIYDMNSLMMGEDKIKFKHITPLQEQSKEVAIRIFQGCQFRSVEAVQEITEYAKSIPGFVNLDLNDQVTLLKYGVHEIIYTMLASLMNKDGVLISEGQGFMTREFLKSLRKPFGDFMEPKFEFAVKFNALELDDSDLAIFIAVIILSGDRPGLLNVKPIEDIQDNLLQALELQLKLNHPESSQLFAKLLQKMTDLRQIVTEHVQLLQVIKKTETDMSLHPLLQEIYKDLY
Target sequence (Q9Y6Q9 whole entry, looked up): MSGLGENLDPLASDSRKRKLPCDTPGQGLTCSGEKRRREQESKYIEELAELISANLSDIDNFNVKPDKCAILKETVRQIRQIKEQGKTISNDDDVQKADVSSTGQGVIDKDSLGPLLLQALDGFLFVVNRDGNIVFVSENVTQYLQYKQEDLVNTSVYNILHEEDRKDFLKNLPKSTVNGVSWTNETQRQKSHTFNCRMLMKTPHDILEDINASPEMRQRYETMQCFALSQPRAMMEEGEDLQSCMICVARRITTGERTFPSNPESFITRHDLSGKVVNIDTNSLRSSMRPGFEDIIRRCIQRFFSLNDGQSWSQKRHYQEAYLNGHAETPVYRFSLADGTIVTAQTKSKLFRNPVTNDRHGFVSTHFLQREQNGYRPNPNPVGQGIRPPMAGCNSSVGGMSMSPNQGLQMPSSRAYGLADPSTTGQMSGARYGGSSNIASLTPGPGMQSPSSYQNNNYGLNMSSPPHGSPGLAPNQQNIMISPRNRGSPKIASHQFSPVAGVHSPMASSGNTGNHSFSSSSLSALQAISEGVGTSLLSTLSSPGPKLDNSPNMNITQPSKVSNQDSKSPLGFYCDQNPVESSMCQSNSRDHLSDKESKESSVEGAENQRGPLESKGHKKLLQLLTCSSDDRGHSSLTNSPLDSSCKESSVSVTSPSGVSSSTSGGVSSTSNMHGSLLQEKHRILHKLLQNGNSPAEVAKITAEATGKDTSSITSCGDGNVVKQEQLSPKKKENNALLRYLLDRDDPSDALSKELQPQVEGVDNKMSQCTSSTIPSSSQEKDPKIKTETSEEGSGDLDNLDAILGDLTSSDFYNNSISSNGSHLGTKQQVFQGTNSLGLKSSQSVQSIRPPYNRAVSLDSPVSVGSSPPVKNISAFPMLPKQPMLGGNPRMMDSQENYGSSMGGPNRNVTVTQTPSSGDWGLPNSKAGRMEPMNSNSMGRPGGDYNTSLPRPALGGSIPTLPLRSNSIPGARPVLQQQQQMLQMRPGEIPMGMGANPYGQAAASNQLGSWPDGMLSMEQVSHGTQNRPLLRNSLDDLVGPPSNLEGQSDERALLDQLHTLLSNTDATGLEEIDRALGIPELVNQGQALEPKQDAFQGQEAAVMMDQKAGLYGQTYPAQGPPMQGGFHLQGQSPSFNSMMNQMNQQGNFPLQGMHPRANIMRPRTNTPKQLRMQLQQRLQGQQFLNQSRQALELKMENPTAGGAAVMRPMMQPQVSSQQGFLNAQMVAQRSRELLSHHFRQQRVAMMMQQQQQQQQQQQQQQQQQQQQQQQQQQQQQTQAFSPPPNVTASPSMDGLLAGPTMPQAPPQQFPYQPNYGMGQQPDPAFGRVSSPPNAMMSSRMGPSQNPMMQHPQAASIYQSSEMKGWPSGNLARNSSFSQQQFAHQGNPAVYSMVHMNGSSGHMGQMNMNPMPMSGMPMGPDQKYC
* hit, by the source's call; / = not tested or not shown. An excerpt weighted towards active compounds, which were near 0.9% of everything screened. Cut-off read from the data, not from the text of the source, unless noted: active = activation above about 22%; inactive = the rest.

SMILES | PPARg SRC3 recr | TR-FRET SRC-2 ct | SRC3 TRFRET art | SRC1 TRFRET art | PPARg SRC-2 ag | PPARg SRC-1 ag | PPARg SRC2 conf | PPARg SRC1 ag | PPARg SRC3 conf
CCn1cc(/C=N\NC(=O)c2csc3ccccc23)c(C)n1 | 0 | 1413 | / | / | 5 | 0 | / | / | /
CCN(CC)c1ccc(NC(=O)c2cnn(CC)c2)cc1 | 27* | 1842 | / | / | 22* | 12 | -2 | -4 | 0
CN(C)c1ccc(/C=C/c2ccc3c4ccccc4ccc3[n+]2-c2ccccc2)cc1 | 28* | 2446* | 2137* | 2287 | 49* | 47* | 30* | 20* | 23
CCn1c2c(c3cc(Br)ccc31)CCC/C2=N\O | 61* | 2351* | / | / | 39* | 34* | 45* | 30* | 29*
CC(Oc1ccc(Cl)cc1Cl)c1nc(-c2ccc(NC(=O)c3ccco3)cc2)no1 (configuration not stated) | 10 | 1662 | / | / | 5 | 1 | / | / | /
O=C(Nc1nc(-c2ccc(S(=O)(=O)N3CCCC3)cc2)cs1)C1COc2ccccc2O1 (configuration not stated) | 33* | 2533* | / | / | 22* | 20* | 34* | 27* | 20
CC(C)c1nnc(N2C(=O)C(O)=C(C(=O)c3cccs3)C2c2ccccc2)s1 (configuration not stated) | 21 | 2400* | 2283* | 2598* | 31* | 38* | 13 | 9 | 8
Cc1ccc(Cl)cc1-n1ncc2c(NNC(=O)c3ccco3)ncnc21 | 0 | 1643 | 1500 | 1893 | 4 | 3 | / | / | /
CN(C)S(=O)(=O)c1cccc(C(=O)NCc2cccs2)c1 | -2 | 1372 | / | / | 4 | -4 | / | / | /
CCOC(=O)Cc1c(C)nc(SC)[nH]c1=O | -1 | 1453 | 1476 | 1808 | -6 | -1 | / | / | /
CCOC(=O)c1cc(Br)c(=O)n2ccccc12 | 32* | 2044* | / | / | 39* | 32* | 17 | 16 | 12
O=C(CCCCCn1c(=S)[nH]c2ccc(N3CCOCC3)cc2c1=O)NCCc1ccccc1 | 4 | 1485 | 1541 | 1893 | 0 | -3 | / | / | /
O=C(CSc1ncnc2c1oc1ccccc12)NC1CCCCC1 | 33* | 2101* | / | / | 24* | 64* | 49* | 37* | 32*
Cc1nn(C)c(C)c1CCC(=O)O | 6 | 1709 | 1846 | 1999 | 6 | 4 | / | / | /
CCn1c(=S)[nH]c2c(c1=O)C(C)(C)Cc1ccccc1-2 | 28* | 2673* | 2752* | 3374* | 33* | 44* | 36* | 23* | 25*
O=C(CSc1c2c(nc3ccccc13)CCCC2)NCc1ccco1 | 12 | 1765 | 1591 | 2158 | 13 | 21* | 6 | 3 | 4
NCCc1nc(-c2ccccc2)cs1 | 3 | 1551 | 1735 | 1813 | 1 | 9 | / | / | /
CCN(CC)S(=O)(=O)c1ccc(N2CCOCC2)c(NC(=O)c2ccc(C#N)cc2)c1 | 5 | 1636 | 1539 | 1704 | -2 | 11 | / | / | /
Cn1cccc1C(=O)NC(=O)COC(=O)c1ccccc1Sc1ccccc1C#N | 29* | 3090* | / | / | 22* | 24* | 19 | 19 | 10
CC1(C)Nc2ccc(O)cc2-c2c1ssc2=S | 28* | 1836 | / | / | 25* | 13 | 6 | 3 | 5
Fc1cccc(NC(=S)NNc2c3ccccc3nc3ccccc23)c1 | 21 | 2526* | 2517* | 3530* | 53* | 45* | 3 | 4 | 1
COc1ccc(C(O)(CCc2ccccc2)CCN2CCCCC2)cc1 (configuration not stated) | -2 | 1588 | 1362 | 2143 | 1 | 5 | / | / | /
CC(=O)Nc1c(O)nc(SCC(=O)Nc2cccc(C)c2)[nH]c1=O | 2 | 1625 | / | / | 0 | -1 | / | / | /
O=C(COc1ccc(-c2ccccc2)cc1)N1CCN(S(=O)(=O)Cc2ccccc2)CC1 | -6 | 1393 | / | / | -4 | 0 | / | / | /
OCC#CCSc1nnc(-c2ccc(Br)cc2)o1 | 6 | 1717 | / | / | 11 | 13 | / | / | /
SMILES | PPARg SRC3 recr | TR-FRET SRC-2 ct | SRC3 TRFRET art | SRC1 TRFRET art | PPARg SRC-2 ag | PPARg SRC-1 ag | PPARg SRC2 conf | PPARg SRC1 ag | PPARg SRC3 conf
CCOC(=O)c1c(N)sc(=S)c2c1CCC2 | 34* | 2147* | / | / | 27* | 19* | 6 | 6 | 6
CCCNC(=S)N1CC2(C)CN(C(=O)C(=O)OC)CC(C)(C1)C2=O | -5 | 1535 | 1337 | 1608 | -3 | -2 | / | / | /
CCOc1cccc(C2C(C(=O)c3ccc(C)o3)=C(O)C(=O)N2Cc2ccncc2)c1 (configuration not stated) | 5 | 1504 | / | / | 7 | 13 | / | / | /
CC(C)CC(NC(=O)OC(C)(C)C)c1cn([C@@H](CCC(=O)OC(C)(C)C)C(=O)N2CCN(C(=O)OC(C)(C)C)CC2)nn1 (some centres not stated) | -4 | 1430 | 1512 | 1581 | -1 | -3 | / | / | /
N#C/C(=C\c1ccc(Cl)cc1)c1nc2ncccc2[nH]1 | 3 | 1352 | / | / | 1 | 4 | / | / | /
Cc1ccc(S(=O)(=O)c2nc(-c3cccs3)oc2SCC(N)=O)cc1 | 16 | 1927 | / | / | 31* | 12 | 32* | 32* | 21
O=C(Nc1nc(-c2ccc(S(=O)(=O)N3CCCCCC3)cc2)cs1)c1ccccc1 | 8 | 2426* | / | / | 15 | 21* | 52* | 39* | 33*
CCCC(=Nc1ccc(N)cc1)C1=C(O)C(C(=O)OC)C(C)(C)CC1=O (configuration not stated) | 27* | 1541 | / | / | 19 | 9 | 3 | 1 | 2
Cc1ccc(CNC(=O)CSc2c3c(nc4cc(Cl)ccc24)CCCC3)o1 | 25 | 1917 | / | / | 28* | 12 | 27* | 18 | 19
Cn1cc(Cl)c(-c2n[nH]c(=S)n2-c2ccccc2)n1 | 21 | 2159* | 2184* | 2497* | 35* | 30* | 27* | 16 | 18
COc1ccc(N2CCN(C(=O)CN(C)S(=O)(=O)c3cc(C)ccc3OC)CC2)cc1 | -1 | 1409 | 1568 | 1907 | -2 | -6 | / | / | /
S=c1[nH]nc(-c2cc(-c3ccco3)[nH]n2)n1-c1ccccc1 | 27* | 1917 | / | / | 18 | 6 | 23* | 16 | 14
COc1ccc(OCC(=O)Nc2cc(-c3nn4c(C)nnc4s3)ccc2C)cc1 | 24 | 1633 | / | / | -3 | 28* | 21 | 17 | 13
C=CCNC(=O)NC(=O)COC(=O)c1nc2nccc(C)n2n1 | 2 | 1408 | 1304 | 1526 | -1 | -2 | / | / | /
CN1Cc2cccc3c2C(Cc2ccccc2S3)C1 (configuration not stated) | 0 | 1544 | 1693 | 1705 | 1 | 6 | / | / | /
COC(=O)c1[nH]c2cc(OC)ccc2c1N | 28* | 1621 | / | / | 14 | 11 | 17 | 7 | 10
